# Reference: PubChem BioAssay (NCI)
# This is part of a sample that, as a whole, favours compounds with a hit. Of some 83,000 tested, about 20% had one in any assay.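 Note: values are percent growth. 100 is the growth of untreated cells, values between 100 and 0 indicate rising inhibition; between -100 and 0 indicates cell death.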 Values without a mark were called inactive. Calls of active or inactive are those of the source. Rule for the calls: active = growth percent below 10; inactive = the rest.
# What was measured:
# Assay in all cases: NCI-60 one-dose screen, 48 h (100 = growth as untreated, 0 = no growth, -100 = all killed)
# Conditions in all cases: 10 µM unless noted
# DU-145 prostate = test system: DU-145 prostate
# K-562 leukemia = test system: K-562 leukemia
# MALME-3M melanoma = test system: MALME-3M melanoma
# MDA-MB-231 breast = test system: MDA-MB-231 breast
# SF-268 CNS = test system: SF-268 CNS
# SF-295 CNS = test system: SF-295 CNS
# SF-539 CNS = test system: SF-539 CNS
# UACC-257 melanoma = test system: UACC-257 melanoma
# M14 melanoma = test system: M14 melanoma
# HCT-15 colon = test system: HCT-15 colon
# HT29 colon = test system: HT29 colon
# SNB-75 CNS = test system: SNB-75 CNS
# SNB-19 CNS = test system: SNB-19 CNS
# U251 CNS = test system: U251 CNS
# PC-3 prostate = test system: PC-3 prostate
# UACC-62 melanoma = test system: UACC-62 melanoma
# LOX IMVI melanoma = test system: LOX IMVI melanoma
# SK-MEL-28 melanoma = test system: SK-MEL-28 melanoma
# SK-MEL-5 melanoma = test system: SK-MEL-5 melanoma
SMILES,growth (DU-145 prostate),growth (K-562 leukemia),growth (MALME-3M melanoma),growth (MDA-MB-231 breast),growth (SF-268 CNS),growth (SF-295 CNS),growth (SF-539 CNS),growth (UACC-257 melanoma),growth (M14 melanoma),growth (HCT-15 colon),growth (HT29 colon),growth (SNB-75 CNS),growth (SNB-19 CNS),growth (U251 CNS),growth (PC-3 prostate),growth (UACC-62 melanoma),growth (LOX IMVI melanoma),growth (SK-MEL-28 melanoma),growth (SK-MEL-5 melanoma) [%]
Clc1nc(Cl)c2ncn(CC3(Cn4cnc5c(Cl)nc(Cl)nc54)COC3)c2n1,-100% (active),-70.4% (active),-69.8% (active),-88.9% (active),-73.7% (active),-83.6% (active),-93.4% (active),-90.9% (active),-92.7% (active),-89.9% (active),-70.1% (active),-96.6% (active),-99.1% (active),-95.9% (active),-98.4% (active),-92.4% (active),-89.2% (active),-97.9% (active),–
COc1cc2ncnc(Nc3ccc(C(=O)/C=C/c4ccc(C(F)(F)F)cc4F)cc3)c2cc1OC,107%,58.4%,106%,90.7%,96.2%,95.8%,93.7%,111%,97.9%,104%,98.8%,87.7%,98.2%,85.4%,83%,–,92%,109%,104
COc1cc(NCC(C)(O)CN(CC(C)C)CC(C)C)c2nc(C)ccc2c1 (centres undefined),110%,67.4%,94%,69.5%,93.7%,83.3%,96.1%,93.1%,91.5%,67.7%,82%,81.4%,87.9%,94.9%,64.5%,–,86.7%,99.3%,86.4
COc1ccc(-c2nc(N=Nc3c(O)[nH]c4ccccc34)nc(N3CCOCC3)c2C#N)cc1,63.7%,75%,51%,42.6%,62.4%,86.4%,-47.2% (active),73.6%,60.9%,69.9%,49.2%,44%,72.6%,37.8%,72.7%,–,66.8%,72.2%,57.5
S=c1[nH]cccc1-c1nnc2n1Nc1nc3ccc(Cl)cc3cc1CS2,117%,97.5%,110%,89.9%,101%,98.5%,97.7%,102%,98.6%,96.9%,110%,91.4%,96.8%,105%,97.7%,87.3%,98%,104%,–
COc1cc(NCCN(CC(C)C)C2CCCC2)c2ncccc2c1,104%,99%,126%,79%,86%,94.1%,98.3%,91.5%,102%,73.8%,71.8%,89.4%,97.6%,–,85.2%,92.8%,89.8%,101%,97.2
COc1ccc(Cc2nc3cc(OC)c(OC)cc3c(=O)[nH]2)cc1,39.5%,115%,273%,73.3%,30.5%,65.3%,100%,4.95% (active),48.8%,29.8%,62.9%,107%,81.7%,77.8%,86.4%,77.6%,61%,79.3%,–
NC(=O)c1cccc(-c2cc(C(N)=O)ccc2Cl)c1,27.1%,8.24% (active),46.4%,47.4%,45.3%,25%,-21% (active),47.8%,16.1%,33.8%,8.86% (active),-19.6% (active),41.6%,–,29.6%,35.7%,42.1%,58.8%,14.9
